Our source for the inhibition values is PubChem BioAssay AID488899 (Broad Institute, 2010).

Usually inhibition stands for the relative decrease from the control value, in per cent.

In all, about 330,000 compounds went through this assay and about 2,800 (0.85%) were called active.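 How the source made its calls: active means mean inhibition across replicates of 60% or more, whatever share of single replicates reaches that level; inconclusive means some that reach 60%, reason not given; inactive means mean inhibition across replicates below 60%.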 The sample as a whole holds a higher share of actives than the screen did.

This experiment in a line: inhibitors of MITF-dependent TRPM1 promoter reporter, primary screen, cell-based, SK-MEL-5, single point, luciferase (AID 488899). To be noted: SK-MEL-5 TRPM1 promoter luciferase, 24 h; at 12.5 µM; hits give high values.
For `CCOC(=O)CN/C=C(\C#N)c1ccc(F)cc1`, the inhibition was 19.8% (inactive).

Regarding `CC(Oc1ccc(Br)cc1)C(=O)NC1CCCCCC1` (centres undefined), the inhibition was -16.6% (inactive).

Turning to `COC(=O)Cc1nc2c(N)nc(N)nc2[nH]c1=O`, the inhibition is 3.9% (inactive).

On to `O=C(Nc1ccncc1)c1ccc(Cl)c([N+](=O)[O-])c1`, for which the inhibition is -0.779% (inactive).

In the case of `CC(C)c1ccc(S(=O)(=O)N2CCN(C(=O)CN3C(=O)NC(C)(c4ccccc4)C3=O)CC2)cc1` (centres undefined), the inhibition is -4.8% (inactive).

Consider `Cc1c(NC(=O)Nc2ccccc2Cl)sc(=S)n1C`, for which the inhibition was -9.97% (inactive).

For the molecule `CCOc1ccc(C(=O)CCC(=O)Nc2ccncc2)cc1`, the inhibition is 8.37% (inactive).

With `COc1ccc(C(=O)Nc2ccccc2C(=O)N2CCN(c3ccccc3)CC2)cc1`, the inhibition is -1.5% (inactive).

Take `CCOc1cccc2c1OC1(CCCCC1)N1N=C(c3cccnc3)CC21` (centres undefined): the inhibition is -62.4% (inactive).

Turning to `CSc1nc(-c2ccccc2)nc(C(Cl)Cl)n1`, the inhibition is 87.8% (active).

For `Cc1cc(F)ccc1NC(=S)NCCc1ccccc1`, the inhibition is 7.66% (inactive).

In the case of `N=C1C(c2nc3ccccc3s2)=C(O)CN1NC(=O)c1ccc([N+](=O)[O-])cc1`, the inhibition is 14.1% (inactive).

In the case of `COc1ccc2sc(N(CCCN(C)C)C(=O)c3ccc(S(=O)(=O)N(C)C4CCCCC4)cc3)nc2c1`, the inhibition is 55.2% (inactive).

`CC12CN3CCN(CC(C3)/C1=N\NC(=O)c1ccccc1N)C2`: the inhibition was 9.43% (inactive).

`Nc1ncnc2c1cnn2C1CC(O)C(CO)O1` (centres undefined): the inhibition was -4.63% (inactive).

As to `CCc1cc(-c2nnc(SCC(=O)NC3CC3)n2C)cs1`, the inhibition is -9% (inactive).

With `O=C(C1CC(=O)N(C2CCCC2)C1)N1CCN(c2cccc(C(F)(F)F)c2)CC1` (centres undefined), the inhibition is 3.91% (inactive).

On to `Cc1nnc(NC(=O)c2ccc3nccnc3c2)s1`, for which the inhibition was -45.1% (inactive).

Consider `O=C(c1cc(COc2ccc(F)cc2F)on1)N1CCOCC1`, for which the inhibition is -44.5% (inactive).

Turning to `O=[N+]([O-])c1cc2ccccc2nc1-c1ccccc1`, the inhibition is -2.83% (inactive).

On to `O=C(COC(=O)CSc1nnc(-c2ccc(Cl)cc2)o1)Nc1cc(Cl)cc(Cl)c1`, for which the inhibition was -3.64% (inactive).

`CCC(C)Cn1c(O)cc2nn(-c3nc4ccccc4s3)c(=O)c-2c1C` (centres undefined): the inhibition is 89% (active).

For `Cc1cccc(-c2nc3ccc(C(=O)NCCN4CCN(C)CC4)cc3nc2-c2cccc(C)c2)c1`, the inhibition was 69.1% (active).

As to `COc1cc(OC)cc(C(=O)NNC(=O)CCOc2ccccc2OC)c1`, the inhibition was -4.37% (inactive).

In the case of `Cc1ccc(Cl)cc1N1CCN(C(=O)c2cccc3c(=O)c(C)c(-c4ccccc4)oc23)CC1`, the inhibition was 9.36% (inactive).

As for `Cc1cc(C)nc(SCC(=O)N(C)C)n1`, the inhibition is 2.39% (inactive).

With `CCCCNC(=O)C(C)N(CCN(C)C)C(=O)CCCN1C(=O)NC(c2ccc(Cl)cc2)C(C(=O)OCc2ccccc2)=C1C` (centres undefined), the inhibition is 91.1% (active).

Consider `C=CCn1c(C)cc(C2=NNC(=NCC)SC2)c1C`, for which the inhibition was 98.4% (active).

As to `O=C(Cn1cnc2ccccc2c1=O)NCC1COc2ccccc2O1` (centres undefined), the inhibition is -4.59% (inactive).

Consider `O=C1CC[C@@H]2CC3(C[C@@H]4CCN1[C@H]24)Nc1cc([N+](=O)[O-])ccc1NC3=NC1CCCCC1` (some centres undefined), for which the inhibition is -4.61% (inactive).

Turning to `CN1c2ccc(C=O)c3c(C=O)ccc(c23)N(C)C1(C)C`, the inhibition is 96.4% (active).

On to `O=C(COC(=O)C1CCN(S(=O)(=O)c2ccc3c(c2)OCCO3)CC1)Nc1ccccc1OC(F)F`, for which the inhibition is -1.73% (inactive).

Consider `COC(=O)C1=C(NC(=O)C(C)(C)C)CCS1`, for which the inhibition was -3.02% (inactive).

As to `COc1cc2ccccc2cc1C(=O)N(CCN(C)C)c1nc2c(F)cccc2s1`, the inhibition is 2.41% (inactive).

As for `CCCOc1ccc(/C=N/NC(=O)C2CC2)c(OCCC)c1`, the inhibition was -7.21% (inactive).

Consider `COc1cc2c(cc1OC)CN(CC(=O)Nc1ccc(F)cc1)CC2`, for which the inhibition was 4.57% (inactive).

As to `COc1ccc(C(=O)/C=C/Nc2ccccn2)cc1`, the inhibition was 67.5% (active).

As to `O=C(N/N=C\c1ccc(Br)cc1)c1ccc(Cn2cccn2)o1`, the inhibition was -24.2% (inactive).

On to `CC(=O)N(C1=C(Cl)C(=O)c2ccccc2C1=O)c1ccc(C(=O)O)cc1`, for which the inhibition was 11.6% (inactive).

Consider `CC1=C(C(=O)OCc2ccccc2)C(c2ccc(C(F)(F)F)cc2)NC(=O)N1CCCCCC(=O)O` (centres undefined), for which the inhibition was -6.33% (inactive).

Consider `COc1ccc(S(=O)(=O)/N=C2\C=C(NS(=O)(=O)c3ccccc3)C(=O)c3ccccc32)cc1`, for which the inhibition is 12.7% (inactive).

For the molecule `CN(C)CCN=c1cc(-c2ccccc2)oc2ccc(Cl)cc12`, the inhibition is -36.2% (inactive).

Turning to `O=C(CCc1ccccc1Cl)Nc1ccc(S(=O)(=O)Nc2nccs2)cc1`, the inhibition was 12.4% (inactive).

For the molecule `C=C(C)C(=O)Nc1cccc(C2=NOC3(C2)C[C@H](C(N)=O)N(C(=O)C(c2ccccc2)c2ccccc2)C3)c1` (some centres undefined), the inhibition was 0.48% (inactive).

On to `COc1ccccc1NC(=O)CCCc1c[nH]c2ccccc12`, for which the inhibition is -1.28% (inactive).

For `C#CCOCCOCCOCCNc1nc(N2CCN(C(=O)CCCCCCCCCCNC(=O)[C@H]([C@@H](C)CC)n3cc(CCCCN=C(N)N)nn3)CC2)nc(N2CCN(C(=O)CCCCCCCCCCNC(=O)[C@H](CO)n3cc(CCCSC)nn3)CC2)n1`, the inhibition was 72.9% (active).

Take `O=C(CN1CCN(c2ncccn2)CC1)Nc1ccccc1C(F)(F)F`: the inhibition is 18.5% (inactive).

Regarding `O=C(Nc1cc2c3c(c1)C1CCCC1CN3CC1CCCC21)c1ccc([N+](=O)[O-])cc1` (centres undefined), the inhibition is 1.02% (inactive).

As for `O=C(COC(=O)c1ccc([N+](=O)[O-])cc1Cl)NC(=O)c1ccccc1`, the inhibition was -3.45% (inactive).

On to `CCC(=O)Nc1nnc(S(=O)(=O)N2CCCc3ccccc32)s1`, for which the inhibition is 5.17% (inactive).

With `COc1cc(NC(=O)c2[nH]cnc2C(N)=O)cc(C(=O)Nc2cccc(C(F)(F)F)c2)c1`, the inhibition was 89.9% (active).

Consider `O=C(Nc1ccc(-c2csc(Nc3cccc(C(F)(F)F)c3)n2)cc1)c1cccc(C(F)(F)F)c1`, for which the inhibition was -14.9% (inactive).

For `O=[N+]([O-])c1ccc(N=NNc2ccc([N+](=O)[O-])cc2)cc1`, the inhibition was -19.3% (inactive).

For `COCCSc1nnc(NC(=O)c2cc(OC)c(OC)cc2[N+](=O)[O-])s1`, the inhibition is -2.51% (inactive).

Consider `CC(=O)N(OCc1ccc(OC(C)C)c(Cl)c1)C(C)=O`, for which the inhibition is -2.52% (inactive).

Take `CC1(C)CC(N2CCN(C(c3ccccc3)c3ccccc3)CC2)=CC(=[N+]2CCCCC2)C1`: the inhibition is 94% (active).

`CCOC(=O)c1ccccc1NC(=O)CSc1nc2c(sc(=S)n2CC)c(=O)[nH]1`: the inhibition is -3.35% (inactive).

For `O=C(Nc1ccccc1Cl)/C(Cl)=C(\Cl)S(=O)c1ccccc1` (centres undefined), the inhibition is 97% (active).

For the molecule `CCC1=Nc2cc(C(=O)NCCN3CCCC3)ccc2Sc2ccc(C)cc21`, the inhibition is -15.3% (inactive).

With `O=C(c1ccc2c(c1)N(Cc1ccc(F)cc1)C(=O)c1ccccc1S2(=O)=O)N1CCN(c2ccccn2)CC1`, the inhibition is 7.75% (inactive).

For the molecule `CC(C)(c1ccccc1)c1ccc(OCCN)cc1`, the inhibition is -6.11% (inactive).

As to `Cc1ccc(CN(CC(=O)NCC2CCCO2)S(=O)(=O)c2ccc(C)cc2)cc1` (centres undefined), the inhibition was -1.73% (inactive).

In the case of `Cc1c(C)n(Cc2ccc(Cl)cc2)c2ccc(C(=O)NCCCN3CCOCC3)cc12`, the inhibition was 1.78% (inactive).

On to `O=C(NC(Nc1nc2ccc([N+](=O)[O-])cc2s1)(C(F)(F)F)C(F)(F)F)c1ccccc1`, for which the inhibition is 70.9% (active).

For the molecule `Cc1ccc(S(=O)(=O)NCc2ccc(C(=O)NC3CCC(C)CC3)cc2)cc1` (centres undefined), the inhibition was -5.23% (inactive).

On to `CCOc1ccc(N(C)S(=O)(=O)c2cnc[nH]2)cc1`, for which the inhibition is 6.77% (inactive).

For the molecule `COc1ccc2nc(N3C(=O)C(O)=C(C(=O)c4ccco4)C3c3ccco3)sc2c1` (centres undefined), the inhibition is 10.6% (inactive).

Consider `Clc1cccc(-c2nc(NCC3CCCO3)c3ccccc3n2)c1` (centres undefined), for which the inhibition is -7.27% (inactive).

As for `Cc1coc2c(O)cc3c(c12)OC1(N2CCCCC2)C(=O)NCCCC31` (centres undefined), the inhibition is 77.4% (active).

As for `CCn1c(/C=C/c2ccc([N+](=O)[O-])o2)nc2ccccc2c1=O`, the inhibition is 75.9% (active).

In the case of `COc1ccc(-c2cc(C(=O)NC(Cc3c[nH]c4ccccc34)C(=O)O)c(C)o2)cc1OC` (centres undefined), the inhibition is 9.33% (inactive).

For the molecule `COc1cc2c(cc1OC)CN(C(=O)c1cc(S(=O)(=O)N3CCCCC3)ccc1Cl)CC2`, the inhibition is 10.9% (inactive).

For the molecule `Cc1ccc(NC(=O)/C(=C/c2ccc([N+](=O)[O-])cc2)NC(=O)c2ccccc2)cc1`, the inhibition was 8.59% (inactive).

Turning to `O=C(CCl)Nc1ccc(Sc2ccc(NC(=O)CCl)cc2)cc1`, the inhibition is 88.6% (active).

As for `COc1ccc(C(=O)NCC(c2ccco2)N2CCc3ccccc32)cc1OC` (centres undefined), the inhibition was 5.95% (inactive).

Take `COc1ccc(CCNC(=O)c2cnc(Cl)c(Cl)c2)cc1`: the inhibition was 1.33% (inactive).

As to `COc1cccc2c1C(=O)c1c(O)c3c(c(O)c1C2=O)CC(O)(C(C)=NNC(=O)c1ccc(Cl)c(Cl)c1)CC3OC1CC(N)C(O)C(C)O1` (centres undefined), the inhibition is 82.2% (active).

Turning to `COc1ccc2c(c1OC)C(=O)OC2Nc1nc(-c2ccccc2)cs1` (centres undefined), the inhibition is 68.6% (active).

Turning to `CC(Oc1ccc(-c2ccccc2)c(F)c1)c1ccn(S(=O)(=O)c2cccc3ccccc23)n1` (centres undefined), the inhibition is -2.2% (inactive).

Regarding `Cn1c2ccccc2c2c(C(=O)N3CCN(c4ccc(F)cc4)CC3)cn(C3CCCC3)c(=O)c21`, the inhibition was -8.48% (inactive).

For the molecule `CCOC(=O)c1ccccc1OC(=O)Oc1ccccc1C(=O)OCC`, the inhibition was 24% (inactive).

In the case of `CCOC(=O)c1ccc(NC(=O)c2c(N)n(C)c(=O)[nH]c2=O)cc1`, the inhibition is -48.3% (inactive).

On to `Cc1csc(NC(=O)c2ccc(C)s2)n1`, for which the inhibition is -57.3% (inactive).

Regarding `O=[N+]([O-])c1cccc(C=NN=Cc2ccccc2O)c1`, the inhibition was -42.5% (inactive).

As for `CCOc1ccc(NC(=S)N2CCC(N(C)CC3CCCO3)CC2)cc1` (centres undefined), the inhibition was -2.52% (inactive).

With `CCN(CC)CCCN=Cc1c(O)n(-c2ccc(C)cc2)c(=O)c2ccccc12`, the inhibition is -6.61% (inactive).

For `CCN1CCN(C(=O)CSc2ccc(C)cc2)CC1`, the inhibition was -21.2% (inactive).

Turning to `CCOC(=O)CCC(NC(=O)c1ccc(CNc2nc3cc(C(F)(F)F)ccc3nc2C(=O)OCC)cc1)C(=O)OCC` (centres undefined), the inhibition is 3.92% (inactive).

Regarding `O=C(O[C@@H]1[C@H](Cc2ccccc2)NS(=O)(=O)[C@H]2C[C@@H]3C=C[C@]12O3)c1ccccc1Br`, the inhibition is -5.01% (inactive).
